Results reported in PubChem BioAssay (Tox21).
Several values for one entry are separate records, joined by “and”; a condition that tells them apart may be missing. Identical values can stand only once. Records with an inconclusive call do not appear. Some compounds were tested as several samples or in several runs, with calls that do not always agree. Activity calls are given as the source filed them. The call rests on the fitted dose curve; in most records, active means well fitted inhibition curve with a large enough effect in the repeat runs; inconclusive means weak or mixed curves; inactive means no such curve, though single readings can be large or run the other way.

target: Cytochrome P450 2C19 (Homo sapiens) (UniProt P33261); assay: Cytochrome P450 Family 2 Subfamily C Member 19 (CYP2C19) small molecule antagonists: luciferase reporter qHTS assay (AID 1671197); conditions: P450-Glo CYP2C19 enzyme, luciferin luminescence, 1 h; series mostly up to 115 µM; activity change, negative = inhibition: at the top concentration; further: nearly all actives have a fitted effect of over 65% in size
From the text: National Center for Advancing Translational Sciences [NCATS]
U.S. Environmental Protection Agency [EPA]
National Institutes of Environmental Health Sciences [NIEHS]
National Toxicology Program [NTP]
U.S. Food and Drug Administration [FDA]
Cytochrome P450 (CYP) enzymes are membrane-bound hemeproteins that play a key role in metabolism of drugs and xenobiotics. Evaluation of the effect of chemicals on CYP isozymes is useful to minimize the adverse drug reactions and toxicities in drug development process. Tox21 chemicals were tested for their effect on CYP enzyme activities by using P450-Glo (TM) screening systems (Promega Corporation, Madison, WI). These systems provide a luminescent method containing proluciferin substrates and are converted to luciferin products by CYP isozymes. The luciferin products formed are detected with a luciferin detection reagent, and the amount of light produced is proportional to CYP activity. P450-Glo (TM) CYP2C19 screening system (Catalog. No. V9880) was used to detect the compounds that interfere in CYP2C19 activity. The positive control compound used for CYP2C19 assay is ketoconazole (Sigma-Aldrich, St. Louis, MO).
Tox21 Assay Protocol Summary:
Two ul of enzyme-substrate mix was dispensed into medium binding white/solid 1536-well plates (Greiner Bio-One North America Inc., Monroe, NC) using a BioRaptr Flying Reagent Dispenser (FRD, Beckman Coulter, Brea, CA). Compounds dissolved in DMSO and positive control (ketoconazole) were transferred to the assay plates at 23 nl using a Pintool station (Wako, San Diego, CA). The assay plates were incubated at room temperature for 10 min. Then 2 ul of NADPH regeneration solution was added to each well of the assay plates using an FRD and incubated at 37C for 1 h. The reaction was stopped by adding 4 ul of detection reagent using an FRD and after 20 min incubation at room temperature the luminescence signal was measured using a ViewLux plate reader (Perkin Elmer, Shelton, CT). Data were expressed as relative luminescence units.
On the % scale 0 is the no-effect control and ±100 the full control effect; potency means the concentration at half of the fitted maximal effect.

Sequence of Cytochrome P450 2C19 (Homo sapiens) (P33261 whole entry, looked up): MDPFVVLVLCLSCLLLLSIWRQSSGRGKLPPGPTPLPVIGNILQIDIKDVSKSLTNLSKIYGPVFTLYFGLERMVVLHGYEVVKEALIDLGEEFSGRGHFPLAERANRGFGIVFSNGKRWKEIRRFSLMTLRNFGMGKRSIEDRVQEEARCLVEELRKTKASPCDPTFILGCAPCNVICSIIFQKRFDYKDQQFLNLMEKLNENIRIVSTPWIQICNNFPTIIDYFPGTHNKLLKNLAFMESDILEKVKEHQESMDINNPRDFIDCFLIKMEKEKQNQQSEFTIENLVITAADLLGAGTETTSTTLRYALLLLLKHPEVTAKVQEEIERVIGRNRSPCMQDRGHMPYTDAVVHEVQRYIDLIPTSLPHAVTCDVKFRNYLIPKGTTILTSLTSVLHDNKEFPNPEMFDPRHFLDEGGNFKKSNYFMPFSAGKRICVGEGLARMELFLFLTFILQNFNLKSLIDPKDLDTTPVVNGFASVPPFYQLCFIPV

Row | SMILES | Potency | activity change, negative = inhibition
1 | O=c1[nH]c(=O)n([C@H]2C[C@H](O)[C@@H](CO)O2)cc1Br | inactive | –
2 | CCCCC(CC)CO (stereo not given) | inactive | –
3 | Cc1cc(C)c(C)cc1C | inactive | –
4 | Fc1ccc(Br)cc1 | 71.7 µM (active) and inactive | –
5 | O=C(O)c1cc(C(=O)O)cc(S(=O)(=O)O)c1 | – | 14.4% (inactive)
6 | CCCCCCOCCO | inactive | –
7 | CCCCOC(=O)COc1ccc(Cl)cc1Cl | 36 µM (active) and 39.9 µM (active) | –
8 | Cc1cccc(O)c1 | inactive | –
9 | CC(c1cc2ccccc2s1)N(O)C(N)=O (stereo not given) | 31.7 µM (active) | –
10 | CCCC(C)=O | inactive | –
11 | C=C(C)C(=O)O[C@H]1C[C@@H]2CC[C@@]1(C)C2(C)C | 17.7 µM (active) and inactive | –
12 | Nc1ccccc1[N+](=O)[O-] | inactive | –
13 | COc1ccc(NC(C)=O)cc1N | 39.8 µM (active) and 39.9 µM (active) | –
14 | O=C(O)CCCCCCCCCCC(=O)O | 32 µM (active) and 31.7 µM (active) | –
15 | ON=C1CCCCC1 | 32 µM (active) and inactive | –
16 | COc1cc(Cc2cnc(N)nc2N)cc(OC)c1OC | inactive | –
17 | O=P(OC(CCl)CCl)(OC(CCl)CCl)OC(CCl)CCl | 7.06 µM (active) and 35.6 µM (active) | –
18 | Cc1occc(=O)c1O | 71 µM (active) and inactive | –
19 | O=C(OCCOCCOC(=O)c1ccccc1)c1ccccc1 | 35.5 µM (active) and 39.9 µM (active) | –
20 | Nc1cc([N+](=O)[O-])ccc1O | 39.9 µM (active) and inactive | –

Row | SMILES | Potency | activity change, negative = inhibition
21 | c1c[nH]cn1 | 84.4 µM (active) | –
22 | CCC(O)OC(O)CC (stereo not given) | inactive | –
23 | CC(O)COCC(C)O (stereo not given) | inactive | –
24 | CN(C)CCOCCN(C)C | – | 23.7% (inactive)
25 | CCCCCC(N)=O | inactive | –
26 | O=C(O)c1cc(=O)c2c(OCC(O)COc3cccc4oc(C(=O)O)cc(=O)c34)cccc2o1 | inactive | –
27 | CC(=O)Nc1cccc(O)c1 | inactive | –
28 | CCCCCC/C(C=O)=C\c1ccccc1 | 40.4 µM (active) and 20 µM (active) | –
29 | CC1=C(C)S(=O)(=O)CCS1(=O)=O | 69.7 µM (active) and inactive | –
30 | CCCSc1ccc2nc(NC(=O)OC)[nH]c2c1 | – | -22.1% (inactive)
31 | O=C(O)c1ccc2c(c1)C(=O)OC2=O | inactive | –
32 | C#CCN(C)Cc1ccccc1 | – | 3.17% [at 52.9 µM] (inactive)
33 | COc1ccc(Cl)cc1C(=O)NCCc1ccc(S(=O)(=O)NC(=O)NC2CCCCC2)cc1 | – | 1.1% [at 52.9 µM] (inactive)
34 | CCCCCCCCCCCCS | inactive | –
35 | OC[C@H]1O[C@@](CO)(O[C@H]2O[C@H](CO)[C@@H](O)[C@H](O)[C@H]2O)[C@@H](O)[C@@H]1O | inactive | –
36 | Cc1ccc(S(N)(=O)=O)cc1 | 19.9 µM (active) and inactive | –
37 | C=CCNC(N)=S | 69.4 µM (active) and inactive | –
38 | CC1=CCC2CC1C2(C)C (stereo not given) | inactive | –
39 | O=S1(=O)CC=CC1 | inactive | –
40 | C=C(C)C(=O)Nc1ccc(Cl)c(Cl)c1 | 22.7 µM (active) and 31.6 µM (active) | –
